High-throughput results (PubChem)
TGFb inhibitor – qHTS for Inhibitors of TGF-b. Potency, µM (highest dose often 46.1 µM), inactives show at the top dose activity, negative = inhibition, actives largely listed as inhibitors. 1.2% of 410,000 active. HepG2 CAGA-GFP TGF-b/SMAD3 reporter, GFP fluorescence, 18 h; TGF-beta stimulated, 500 pg/mL final; also: potency is read from the fitted curve at half-maximal effect; % is scaled to controls: 0 for no effect and ±100 for the full control effect; nearly all actives have a fitted effect of over 65% in size
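GFP signal (ex488/em500-530) from TGF-beta-stimulated HEPG2 CAGA-GFP cells, 500 pg/mL final, 18 h at 37 degrees C in DMEM plus 1% FBS, normalized to unstimulated and DMSO-stimulated controls.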
HepG2 tox – qHTS for Inhibitors of TGF-b: Cytotox Counterscreen | 0.76% of 410,000 active | HepG2 CAGA-GFP viability, ATP luminescence, 18 h | Potency, µM (titrated, usually from 46.1 µM), without a hit: top-dose activity change, negative = cytotoxicity, hits mostly cytotoxic; also: potency is read from the fitted curve at half-maximal effect
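HepG2 CAGA-GFP cells (1000/well, DMEM with 1% FBS) received compound, then TGF-beta at 500 pg/mL final, and were incubated 18 hours at 37 degrees C. Viability was read by CellTiter-Glo luminescence. Media-only wells were set as complete cell-killing and DMSO as no toxicity.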
HT1080 IDH1KD tx – qHTS for induction of synthetic lethality in tumor cells producing 2HG: qHTS for the HT-1080-IDH1KD cell line. HT-1080 IDH1 knockdown viability, ATP luminescence, 48 h. Potency, µM (titrated, usually from 46.1 µM), inactives show at the highest dose activity, negative = toxicity, usual class: cytotoxic. 2% of 360,000 active;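 also: potency is read from the fitted curve at half-maximal effect; 0% = DMSO wells and -100% = cell-free medium wells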
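Assay cells: HT-1080 with IDH1 knockdown, 750 per well, RPMI/5% FBS. Exposure: 48 h at 37 °C following 2 h pre-incubation. Read: CellTiter-Glo luminescence; fitted concentration-response, curve class assigned.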
HT1080NT lethal – qHTS for induction of synthetic lethality in tumor cells producing 2HG: qHTS for the HT-1080-NT fibrosarcoma cell line | HT-1080-NT fibrosarcoma viability, CellTiter-Glo ATP luminescence, 48 h | Potency, µM (doses to about 46.1 µM), inactives show at the top dose activity, negative = less viability, most hits filed as cytotoxic | 1.6% of 360,000 active;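 also: NT is the 2HG producing partner of a matched IDH1 knockdown line; potency is read from the fitted curve at half-maximal effect; 0% = DMSO-treated cells and -100% = media-only wells without cells; nearly all actives have a fitted effect of over 55% in size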
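Viability of the 2HG-overproducing fibrosarcoma line after 48 hours of compound exposure at 37 degrees C was determined by luminescence with CellTiter-Glo, and concentration-effect curves were then fitted and categorized.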
IL-1B inflam inh – qHTS for Inhibitors of Inflammasome Signaling: IL-1-beta AlphaLISA Primary Screen; THP-1 LPS/ATP IL-1B secretion, AlphaLISA, 16 h; active compounds read low; activity change, % at 57.5 µM; 4.7% of 360,000 active; AID 743279, 2014; in the data active = activity change below about -50%; inconclusive = mostly about -30% to -49%; also: % is scaled to controls: 0 for no effect and ±100 for the full control effect
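THP-1 cells pretreated 1 hr with compounds (up to 57.5 uM final), then stimulated with LPS (250 ng/mL final) plus ATP (1.25 mM final); secreted IL-1B measured by AlphaLISA after 16 hr, decreased signal indicating inhibition.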
Giardia kill – Small Molecules that selectively kill Giardia lamblia: qHTS; AID 540267, 2011; Giardia lamblia trophozoite viability; activity change, % at 7.66 µM, hits read low; 0.15% of 340,000 active; in the data active = activity change below about -80%; inconclusive = between about -30% and that limit;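 also: parasites exposed to compound for two days anaerobically before the ATP read; % is scaled to controls: 0 for no effect and ±100 for the full control effect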
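Viability, read as ATP luminescence: trophozoites at 100 cells/well, compound added, 48 hrs anaerobic at 37 deg C, then 15-30 min room-temperature development before reading.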
Numbers without * were called inactive; ? = inconclusive; nt = no result given. The list is not random: actives were taken first. Their share in the collection is about 6.5%. Unless noted, calls follow the shape of the dose curve; as a rule, active = well fitted curve in the direction sought with a large enough effect; inconclusive = small, poorly fitted or top-dose-only effect, or another doubt; inactive = no such curve, though single readings can be large; an effect the other way counts as inactive or inconclusive.

SMILES	TGFb inhibitor	HepG2 tox	HT1080 IDH1KD tx	HT1080NT lethal	IL-1B inflam inh	Giardia kill
O=C(Cc1ccc([N+](=O)[O-])cc1)N1CCCCCC1	-7.0%	-22.4%	-3.0%	13.7%	-13.6	-6.3
Cc1ccc(OCCn2c(=S)[nH]c3ccccc32)c(C(C)C)c1	15.8µM*	-115.6%	?	-26.8%	30.4	16.8
CCCCc1ccc(Nc2ncnc3nc[nH]c23)cc1	27.4%	21.0%	1.6%	8.8%	14.1	-2.4
Cc1ccc(/C=N/Nc2ncc(Cl)cc2Cl)s1	?	-30.8%	7.08µM*	6.31µM*	-2.0	-4.8
COc1ccc(/C=N/NC(=O)c2[nH]c3ccc(Cl)cc3c2-c2ccccc2)c(C(=O)O)c1OC	?	-21.0%	?	-24.8%	55.9	2.9
CN(CC(=O)Nc1ccc(SC(F)F)cc1)C1CCCCC1	0.0%	0.0%	-6.8%	-16.5%	-6.6	13.5
Cc1[nH]c2c(Cl)cccc2c1CCNC(=O)C1CCCCC1C(=O)OCC(F)(F)F (stereo unspecified)	9.0%	20.6%	-7.3%	-19.6%	-79.7*	13.8
C=C(c1ccc2nc(NC(=O)OC)[nH]c2c1)c1cccs1	?	-38.1%	0.731µM*	1.03µM*	45.9	-4.9
Cc1cc(C)cc(NC(=S)NCCSc2ccc(Cl)cc2)c1	?	-44.9%	?	?	-202.0*	-5.0
CCOC(=O)C1=C(N)Oc2cc(O)ccc2C1c1ccccc1 (stereo unspecified)	?	-41.8%	?	?	84.1	-11.6
CCOC(=O)C1=C(CSCc2ccccc2)NC(=O)NC1c1cc(C)ccc1C (stereo unspecified)	?	-59.2%	?	?	-51.3*	-2.6
Cc1ccc(-c2nc(S(=O)(=O)c3ccc(C)cc3)c(SCC(=O)NCC3CCCO3)o2)cc1 (stereo unspecified)	21.5%	-4.9%	-1.2%	-9.8%	17.0	8.4
COc1ccc(OC)c(C2CC(c3ccc(NS(C)(=O)=O)cc3)=NN2C(=O)c2ccccc2)c1 (stereo unspecified)	0.3%	-17.8%	-0.8%	-1.6%	-6.4	-22.2
CC(=O)Nc1ccc(-c2csc(NNC(=O)c3ccccc3)n2)cc1	-10.7%	-2.5%	-1.1%	-1.2%	?	15.9
O=C(Nc1ccncc1)Nc1cc(Cl)ccc1Cl	-5.9%	-7.5%	-24.8%	-1.1%	-54.0*	-4.5
Cc1cc2nc3ccc(=[N+](C)C)cc-3sc2cc1N	?	8.91µM*	4.11µM*	8.2µM*	-17.2	39.2
C=CCNc1nc(NCc2ccc(N(C)C)cc2)c2sc(-c3ccccc3)cc2n1	?	12.6µM*	?	?	-24.2	nt
c1ccc(-c2cn3nc(-c4ccccc4)cnc3n2)cc1	7.0%	-2.2%	5.3%	24.0%	0.0	-9.4
CCC(=O)N(CC)C1=C(O)c2ccccc2C(=O)C1=O	-4.8%	-28.0%	?	-13.7%	0.0	5.8
Cc1cc(C)c(NS(=O)(=O)c2cccc3cccnc23)c(C)c1	0.1%	-2.8%	14.8%	-4.6%	12.2	-17.5
CCN1CCN(c2ccc(S(=O)(=O)N3CCCCC3)cc2NC(=O)c2ccc(OC(F)F)cc2)CC1	3.3%	-33.4%	-9.9%	-9.1%	-75.7*	2.1
COc1ccc(C(=O)Nc2ccc(Cl)cc2C(=O)NCc2ccco2)cc1OC	-26.8%	-18.0%	9.8%	4.5%	-57.6*	-2.7
Cc1cc(C)cc(NC(=O)C2CCN(S(=O)(=O)c3ccc4c(c3)NC(=O)C(C)S4)CC2)c1 (stereo unspecified)	?	-19.5%	-20.2%	-0.4%	?	10.5
CCOC(=O)/C=C(\C)Sc1cc(=O)oc2ccccc12	-5.0%	-31.5%	16.4µM*	14.6µM*	-52.5*	0.1
Cc1ccc(S(=O)(=O)Nc2ccc(C(OC(=O)c3ccccc3[N+](=O)[O-])(C(F)(F)F)C(F)(F)F)cc2)cc1	10µM*	10µM*	?	-13.4%	-88.1*	?
